Laboratory results taken from PubChem BioAssay AID624111 (Johns Hopkins Ion Channel Center, 2012).
The whole screen tested about 4,000 compounds, of which about 60 (2%) were called active.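 How the source made its calls: active means duplicate-averaged calcium fluorescence ratio at least three times the standard deviation of buffer wells, a nonspecific response in parental cells; inactive means the rest.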 This excerpt belongs to a sample that is enriched for actives.

Assay: nonspecific calcium signal in parental HEK293, confirmation, counter-screen for MrgX1 antagonist project, parental HEK293 cells, Fluo-4 calcium flux (AID 624111)
Conditions: parental HEK293, Fluo-4 calcium fluorescence, FDSS; at 10 µM

Question: For `COc1cc(C2/C(=C(\O)c3ccc4c(c3)CC(C)O4)C(=O)C(=O)N2Cc2ccco2)ccc1O` (stereo unspecified), which fluorescence ratio F(max-min)/F0 is on record?
Answer: inactive

Question: Which fluorescence ratio F(max-min)/F0 does the source give for `Cc1cccc(Cn2cnc3c(N)c(C)c(C)cc32)c1` here?
Answer: inactive

Question: With `CCOC(=O)c1c(C)[nH]c(=S)c(C#N)c1-c1ccccc1` as the compound, how does the fluorescence ratio F(max-min)/F0 read?
Answer: inactive

Question: With `CCN(CC)CC(=O)Nc1nn(-c2ccccc2)nc1C(N)=O` as the compound, how does the fluorescence ratio F(max-min)/F0 read?
Answer: inactive

Question: For `O=C(c1cccc(S(=O)(=O)Nc2ccccc2Cl)c1)N1CCN(C(=O)c2ccco2)CC1`, which fluorescence ratio F(max-min)/F0 is on record?
Answer: inactive

Question: For `CCOCc1nnc(NC(=O)CCC2CCCCC2)s1`, which fluorescence ratio F(max-min)/F0 is on record?
Answer: inactive

Question: For `COC(=O)Cc1cc(=O)n(-c2nc3ccccc3s2)[nH]1`, which fluorescence ratio F(max-min)/F0 is on record?
Answer: inactive

Question: With `CCCCC(=O)Nc1ccc2c(c1)C(=O)NC2=O` as the compound, how does the fluorescence ratio F(max-min)/F0 read?
Answer: inactive

Question: For `CCN(CC)c1ccc(C2C3CCCCC3(O)CCN2CC(=O)Nc2ccccc2)cc1` (stereo unspecified), which fluorescence ratio F(max-min)/F0 is on record?
Answer: inactive

Question: Which fluorescence ratio F(max-min)/F0 does the source give for `CCOC(=O)c1c(NC(=O)CNC2CCCc3ccccc32)sc(C(N)=O)c1C` (stereo unspecified) here?
Answer: inactive

Question: For `CCOC(=O)c1cn(Cc2cccc(C)c2)nn1`, which fluorescence ratio F(max-min)/F0 is on record?
Answer: inactive

Question: Which fluorescence ratio F(max-min)/F0 does the source give for `Cc1ccnc(NC(=O)C(C)N2C(=O)c3ccccc3C2=O)c1` (stereo unspecified) here?
Answer: inactive

Question: Which fluorescence ratio F(max-min)/F0 does the source give for `COc1ccc(OC)c(C(=O)c2ccc(Cl)cc2)c1` here?
Answer: inactive

Question: Which fluorescence ratio F(max-min)/F0 does the source give for `COc1ccc(C(=O)NC(=S)NNC(=O)c2c(-c3ccccc3)noc2C)cc1` here?
Answer: inactive

Question: Which fluorescence ratio F(max-min)/F0 does the source give for `CCNC(=O)c1c(O)c2cccc3c2n(c1=O)CC3` here?
Answer: inactive

Question: Which fluorescence ratio F(max-min)/F0 does the source give for `Cc1nonc1C1CCCN1Cc1nc(-c2ccc(F)cc2F)oc1C` (stereo unspecified) here?
Answer: inactive

Question: Which fluorescence ratio F(max-min)/F0 does the source give for `O=C(C1CCN(S(=O)(=O)c2cnc[nH]2)CC1)N1CCN(Cc2ccc3c(c2)OCO3)CC1` here?
Answer: inactive

Question: With `CCOC(=O)Cc1csc(SCc2cc(=O)oc3cc(O)ccc23)n1` as the compound, how does the fluorescence ratio F(max-min)/F0 read?
Answer: inactive

Question: For `Clc1ccc(C=NC23CN4CN(CN(C4)C2)C3)cc1`, which fluorescence ratio F(max-min)/F0 is on record?
Answer: inactive

Question: Which fluorescence ratio F(max-min)/F0 does the source give for `CC(=O)N(C)c1ccc(NC(=O)C(F)(F)F)cc1` here?
Answer: inactive

Question: For `CCCc1cc(=S)n2c([nH]c3ccccc32)c1C#N`, which fluorescence ratio F(max-min)/F0 is on record?
Answer: inactive

Question: For `Cc1ccc2nc(Nc3ccccc3)cc(C)c2c1`, which fluorescence ratio F(max-min)/F0 is on record?
Answer: inactive

Question: For `CCOC(=O)Nc1ccc2c(c1)N(C(=O)CCN1CCN(CCO)CC1)c1ccccc1CC2`, which fluorescence ratio F(max-min)/F0 is on record?
Answer: inactive

Question: With `Cc1cccc(-n2c(Cc3cc(=O)[nH]c(=O)[nH]3)nnc2SC(C)C)c1` as the compound, how does the fluorescence ratio F(max-min)/F0 read?
Answer: inactive

Question: With `Cc1ccc(-c2nn(C(C)(C)C)c3ncnc(N)c23)cc1` as the compound, how does the fluorescence ratio F(max-min)/F0 read?
Answer: inactive

Question: With `CC(=O)Nc1ccc(OC(=O)COc2ccc(Br)cc2)cc1` as the compound, how does the fluorescence ratio F(max-min)/F0 read?
Answer: inactive

Question: Which fluorescence ratio F(max-min)/F0 does the source give for `O=C(CN1CCN(c2ccccn2)CC1)NC1CCCCC1` here?
Answer: inactive

Question: Which fluorescence ratio F(max-min)/F0 does the source give for `O=C1C(=O)N(CC2COc3ccccc3O2)c2ccccc21` (stereo unspecified) here?
Answer: inactive

Question: With `O=C(Cc1nc2ccccc2[nH]c1=O)c1ccc(Cl)cc1` as the compound, how does the fluorescence ratio F(max-min)/F0 read?
Answer: inactive

Question: With `CN(CC(=O)Nc1ccccc1Cl)C(=O)COc1cccc2c1OC(C)(C)C2` as the compound, how does the fluorescence ratio F(max-min)/F0 read?
Answer: inactive

Question: Which fluorescence ratio F(max-min)/F0 does the source give for `O=C(Nc1ccc(Cl)cc1)Nc1ccc(Oc2cccnc2)nc1` here?
Answer: inactive

Question: Which fluorescence ratio F(max-min)/F0 does the source give for `CCOC(=O)C1=C(O)CSC1=Nc1cccc(Cl)c1` here?
Answer: inactive

Question: For `CC1CCN(S(=O)(=O)c2nnc(NC(=O)COc3ccccc3F)s2)CC1`, which fluorescence ratio F(max-min)/F0 is on record?
Answer: inactive

Question: With `CCOc1ccccc1C1CC(c2ccc(Cl)cc2)Nc2nc(N)nn21` (stereo unspecified) as the compound, how does the fluorescence ratio F(max-min)/F0 read?
Answer: inactive

Question: With `CC(=O)N(C1=C(Cl)C(=O)c2ccccc2C1=O)c1ccc(C(=O)O)cc1` as the compound, how does the fluorescence ratio F(max-min)/F0 read?
Answer: inactive

Question: For `O=C1CCCN1CCCNC(=S)Nc1ccc(F)c(Cl)c1`, which fluorescence ratio F(max-min)/F0 is on record?
Answer: inactive

Question: With `O=C(Oc1ccc(C(=S)N2CCOCC2)cc1)c1ccc(F)cc1` as the compound, how does the fluorescence ratio F(max-min)/F0 read?
Answer: inactive

Question: With `Nc1ccc(Oc2ccc(Cl)cc2)cc1` as the compound, how does the fluorescence ratio F(max-min)/F0 read?
Answer: inactive

Question: Which fluorescence ratio F(max-min)/F0 does the source give for `Cc1ccc(C(=O)COC(=O)CCN2C(=O)C3C4CC(C(Br)C4Br)C3C2=O)cc1` (stereo unspecified) here?
Answer: inactive

Question: For `Cc1nc(N2CCN(c3ccccn3)CC2)c2c(C)c(C(=O)Nc3ccc(F)c(Cl)c3)sc2n1`, which fluorescence ratio F(max-min)/F0 is on record?
Answer: inactive

Question: Which fluorescence ratio F(max-min)/F0 does the source give for `COc1ccc(S(=O)(=O)N2CCN(C(=O)NC3CCCCC3)CC2)cc1` here?
Answer: inactive

Question: For `COCC(C)NC(=O)c1ccc(Cl)c(Cl)c1` (stereo unspecified), which fluorescence ratio F(max-min)/F0 is on record?
Answer: inactive

Question: For `O=C(CSc1ncccn1)NC(=O)NCc1ccccc1`, which fluorescence ratio F(max-min)/F0 is on record?
Answer: inactive

Question: With `O=C(COc1ccc(Cl)cc1)NC(=S)Nc1ccccc1N1CCOCC1` as the compound, how does the fluorescence ratio F(max-min)/F0 read?
Answer: inactive

Question: For `O=C(CSc1nncn1-c1cccnc1)N1CCOCC1`, which fluorescence ratio F(max-min)/F0 is on record?
Answer: inactive

Question: Which fluorescence ratio F(max-min)/F0 does the source give for `O=C1Cc2ccccc2Sc2ccc(Cl)cc21` here?
Answer: inactive

Question: Which fluorescence ratio F(max-min)/F0 does the source give for `CCc1nnc(NC(=O)CSc2nc3c(c(=O)n2-c2ccccc2OC)SCC3)s1` here?
Answer: inactive

Question: For `CCN(CC)c1ccc2oc(=O)c(C)nc2c1`, which fluorescence ratio F(max-min)/F0 is on record?
Answer: 0.549 (active)

Question: With `Cc1nn(-c2ccccc2)c(C)c1NC(=O)COc1ccc(Cl)cc1Cl` as the compound, how does the fluorescence ratio F(max-min)/F0 read?
Answer: inactive

Question: With `COc1cc(C)c(C)cc1S(=O)(=O)N1CCCc2ccccc21` as the compound, how does the fluorescence ratio F(max-min)/F0 read?
Answer: inactive

Question: Which fluorescence ratio F(max-min)/F0 does the source give for `CCc1ccc2nc3sc(C(=O)Nc4nnc(CC)s4)c(N)c3cc2c1` here?
Answer: 0.589 (active)

Question: Which fluorescence ratio F(max-min)/F0 does the source give for `O=C(CCN1CCc2ccccc2C(O)(c2ccccc2)C1)c1ccc2c(c1)OCCO2` (stereo unspecified) here?
Answer: inactive

Question: With `COC(=O)c1c(NC(=O)c2c(Cl)cnn2C)sc(C)c1C` as the compound, how does the fluorescence ratio F(max-min)/F0 read?
Answer: inactive

Question: With `Cc1cc(C)n(CCNC(=O)CC2C(=O)NCCN2Cc2ccc(C)o2)n1` (stereo unspecified) as the compound, how does the fluorescence ratio F(max-min)/F0 read?
Answer: inactive

Question: With `C=CCNC(=O)c1cc(-c2ccccc2O)on1` as the compound, how does the fluorescence ratio F(max-min)/F0 read?
Answer: inactive

Question: Which fluorescence ratio F(max-min)/F0 does the source give for `Cc1cc(Br)ccc1NC(=O)c1cnc(N2CCN(c3ccccn3)CC2)c2ccccc12` here?
Answer: inactive

Question: With `CC(C)CC(=O)NC(=S)NNC(=O)c1cccc([N+](=O)[O-])c1` as the compound, how does the fluorescence ratio F(max-min)/F0 read?
Answer: inactive

Question: With `CN1/C(=C\C=C2\N=C(c3ccc(F)cc3)OC2=O)C(C)(C)c2ccccc21` as the compound, how does the fluorescence ratio F(max-min)/F0 read?
Answer: inactive

Question: With `CC(C)(C)n1c(=O)[nH]c2c(c1=O)CCC2` as the compound, how does the fluorescence ratio F(max-min)/F0 read?
Answer: inactive

Question: With `O=C(O)CSC(NC(=O)c1cccnc1)(C(F)(F)F)C(F)(F)F` as the compound, how does the fluorescence ratio F(max-min)/F0 read?
Answer: inactive

Question: With `CCC1CCCCN1CCNC(=O)c1[nH]c(C)c(C(C)=O)c1C` (stereo unspecified) as the compound, how does the fluorescence ratio F(max-min)/F0 read?
Answer: inactive
